For 8 molecules, outcome and AC50 results are on record in PubChem BioAssay (EPA / NIEHS).

A short description of test [1]: ATG_TGFb_CIS: Attagene CIS-FACTORIAL HepG2 Assay for human Transforming Growth Factor (TGF) (AID 2282967; active = hit-call score of the fitted dose curve at least 0.9, where 1 is the maximum; inactive = score below 0.9). The conditions noted are these: HepG2 Attagene CIS TGFb reporter, mRNA transcription; actives raise or lower the signal. Put shortly: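 Multiplexed cis-reporter HepG2 system, 24 h treatment; mRNA induction read by fluorescence after RT-PCR and CE; DMSO negative control, bidirectional curve fitting.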

Test [2] is described as follows: ATG_VDRE_CIS: Attagene CIS-FACTORIAL HepG2 Assay for human Vitamin D Receptor Element (VDRE) (AID 2282968; active = hit-call score of the fitted dose curve at least 0.9, where 1 is the maximum; inactive = score below 0.9). The note with it: HepG2 VDRE cis-reporter transcription, actives raise or lower the signal. Summed up:
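Compounds were applied for 24 h to HepG2 cells transfected with promoter-regulated reporter units. Total RNA was reverse-transcribed, and reporter amplicons were fluorescently labelled and sized by capillary electrophoresis.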

Test [3] deals with X-box-binding protein 1 (Homo sapiens) (UniProt P17861). The experiment in a line: ATG_Xbp1_CIS: Attagene CIS-FACTORIAL HepG2 Assay for human X-box Binding Protein 1 (XBP1) (AID 2282972; active = hit-call score of the fitted dose curve at least 0.9, where 1 is the maximum; inactive = score below 0.9). The conditions noted are these: HepG2 XBP1 cis-element reporter, Attagene multiplex; actives raise or lower the signal. Put shortly: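 Human hepatoma HepG2, cis-element reporter system, 24 h treatment; mRNA quantified by RT-PCR/CE fluorescence; fit relative to DMSO.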
X-box-binding protein 1 (Homo sapiens), sequence (P17861 whole entry, looked up): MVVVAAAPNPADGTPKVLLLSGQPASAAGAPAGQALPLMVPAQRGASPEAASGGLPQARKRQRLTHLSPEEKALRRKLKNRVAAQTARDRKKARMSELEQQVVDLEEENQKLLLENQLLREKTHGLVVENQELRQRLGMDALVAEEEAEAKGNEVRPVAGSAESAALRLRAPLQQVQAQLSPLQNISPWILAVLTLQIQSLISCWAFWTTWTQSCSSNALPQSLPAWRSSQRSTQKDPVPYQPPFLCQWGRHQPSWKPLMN

The nature of test [4]: ATG_M_19_TRANS: Attagene TRANS-FACTORIAL HepG2 Assay for M19 Transcription Factor (Internal Marker) (AID 2282974). The conditions noted are these: HepG2 Attagene TRANS-FACTORIAL M19 internal marker reporter. Put shortly:
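Fluorescence of 6-FAM-labelled reporter cDNA fragments, separated by capillary electrophoresis, served as the readout. These derived from HepG2 cells carrying transfected GAL4-UAS reporter units after 24 h dosing, with DMSO as negative control.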

The target in test [5] is Glucocorticoid receptor (Homo sapiens) (UniProt P04150). The test can be described thus: ATG_GR_TRANS: Attagene TRANS-FACTORIAL HepG2 Assay for human Glucocorticoid Receptor (GR) (AID 2282978).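 Also: activators score as hits since higher reporter transcript over DMSO is fitted.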 The note with it: HepG2 Attagene TRANS GR reporter, mRNA transcription. Put shortly:
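Fluorescent capillary-electrophoresis quantitation of reporter mRNA is the readout, taken 24 h after dosing human HepG2 cells carrying transiently transfected GAL4-UAS reporter units activated by chimeric NR-GAL4 fusions; activity scored as induction over DMSO.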

The target in test [6] is Bile acid receptor (Homo sapiens) (UniProt Q96RI1). The test can be described thus: ATG_FXR_TRANS: Attagene TRANS-FACTORIAL HepG2 Assay for Farnesoid X Receptor (FXR) (AID 2282979).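 Also: hits raise reporter mRNA above DMSO so AC50 marks FXR activation.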 The note with it: HepG2 Attagene TRANS FXR-GAL4 reporter transcription. Summed up: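 Reporter transcripts from transfected HepG2 cells were measured 24 h after dosing, using RT-PCR with capillary electrophoresis of 6-FAM-labelled fragments. The read-out reflects activity of exogenous FXR-Gal4 chimera on GAL4-UAS units, with induction relative to DMSO.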
Bile acid receptor (Homo sapiens), sequence (Q96RI1 whole entry, looked up, the tested form may be a part): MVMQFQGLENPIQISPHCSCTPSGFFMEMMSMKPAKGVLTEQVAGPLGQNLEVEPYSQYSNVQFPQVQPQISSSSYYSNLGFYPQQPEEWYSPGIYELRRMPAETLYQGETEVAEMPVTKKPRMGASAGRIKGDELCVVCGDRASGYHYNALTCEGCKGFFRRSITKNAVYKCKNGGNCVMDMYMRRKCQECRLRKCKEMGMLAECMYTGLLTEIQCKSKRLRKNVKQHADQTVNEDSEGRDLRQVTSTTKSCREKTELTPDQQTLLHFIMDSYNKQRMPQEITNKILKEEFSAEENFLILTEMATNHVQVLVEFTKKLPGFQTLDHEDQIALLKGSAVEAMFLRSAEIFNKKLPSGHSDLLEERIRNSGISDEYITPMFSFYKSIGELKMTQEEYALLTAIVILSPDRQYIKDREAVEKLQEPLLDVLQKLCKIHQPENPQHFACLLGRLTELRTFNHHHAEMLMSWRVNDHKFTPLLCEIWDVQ

Test [7] addresses Oxysterols receptor LXR-alpha (Homo sapiens) (UniProt Q13133). The experiment in a line: ATG_LXRa_TRANS: Attagene TRANS-FACTORIAL HepG2 Assay for human Liver X Receptor alpha (LXRa) (AID 2282980). The conditions noted are these: HepG2 Attagene TRANS reporter, LXRa transactivation. Summed up:
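Chemical-induced reporter mRNA measured by RT-PCR with fluorescent labelling and capillary electrophoresis after 24 h dosing of transiently transfected HepG2 cells expressing exogenous NR-Gal4 chimeras; increases scored against DMSO baseline.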

The target of test [8] is Oxysterols receptor LXR-beta (Homo sapiens) (UniProt P55055). The experiment in a line: ATG_LXRb_TRANS: Attagene TRANS-FACTORIAL HepG2 Assay for human Liver X Receptor beta (LXRb) (AID 2282981). The conditions noted are these: HepG2 Attagene TRANS GAL4-LXRb reporter, mRNA. Summed up: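 Multiplexed reporter assay, HepG2, 24 h dosing. Fluorescence of labelled RT-PCR products after capillary electrophoresis gives transcript level; positive fitting direction relative to DMSO.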
Oxysterols receptor LXR-beta (Homo sapiens), sequence (P55055 whole entry, looked up, the tested form may be a part): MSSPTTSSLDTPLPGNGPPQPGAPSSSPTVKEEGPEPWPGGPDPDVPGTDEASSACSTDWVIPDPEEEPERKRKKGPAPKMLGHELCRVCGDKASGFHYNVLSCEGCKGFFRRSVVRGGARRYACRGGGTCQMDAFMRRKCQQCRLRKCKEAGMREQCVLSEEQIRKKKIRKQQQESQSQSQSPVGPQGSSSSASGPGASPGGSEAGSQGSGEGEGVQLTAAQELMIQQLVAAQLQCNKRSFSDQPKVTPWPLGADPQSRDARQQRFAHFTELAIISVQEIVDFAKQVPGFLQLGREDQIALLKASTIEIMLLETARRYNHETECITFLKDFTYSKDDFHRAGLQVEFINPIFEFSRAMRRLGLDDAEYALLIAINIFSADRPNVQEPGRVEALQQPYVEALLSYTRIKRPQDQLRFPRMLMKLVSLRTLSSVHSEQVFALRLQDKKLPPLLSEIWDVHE

Test [9] is described as follows: ATG_M_32_TRANS: Attagene TRANS-FACTORIAL HepG2 Assay for M32 Transcription Factor (Internal Marker) (AID 2282984). The note with it: HepG2 Attagene TRANS M32 internal marker reporter. Put shortly:
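Internal-marker readout from a multiplexed transcription reporter panel. HepG2 cells were transfected with GAL4-UAS reporter units, treated 24 hours, and reporter transcript levels determined by fluorescence after RT-PCR and capillary separation.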

The target in test [10] is Nuclear receptor subfamily 4 group A member 2 (Homo sapiens) (UniProt P43354). The experiment in a line: ATG_NURR1_TRANS: Attagene TRANS-FACTORIAL HepG2 Assay for human Nuclear Receptor Related Protein 1 (NURR1) (AID 2282985). The conditions noted are these: HepG2 Attagene TRANS reporter, mRNA readout. Summed up: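 Endpoint: reporter mRNA increase relative to DMSO. HepG2 cells transfected with reporter units, treated 24 h; RNA processed by RT-PCR, labelling, HpaI digestion and capillary electrophoresis.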
Nuclear receptor subfamily 4 group A member 2 (Homo sapiens), sequence (P43354 whole entry, looked up): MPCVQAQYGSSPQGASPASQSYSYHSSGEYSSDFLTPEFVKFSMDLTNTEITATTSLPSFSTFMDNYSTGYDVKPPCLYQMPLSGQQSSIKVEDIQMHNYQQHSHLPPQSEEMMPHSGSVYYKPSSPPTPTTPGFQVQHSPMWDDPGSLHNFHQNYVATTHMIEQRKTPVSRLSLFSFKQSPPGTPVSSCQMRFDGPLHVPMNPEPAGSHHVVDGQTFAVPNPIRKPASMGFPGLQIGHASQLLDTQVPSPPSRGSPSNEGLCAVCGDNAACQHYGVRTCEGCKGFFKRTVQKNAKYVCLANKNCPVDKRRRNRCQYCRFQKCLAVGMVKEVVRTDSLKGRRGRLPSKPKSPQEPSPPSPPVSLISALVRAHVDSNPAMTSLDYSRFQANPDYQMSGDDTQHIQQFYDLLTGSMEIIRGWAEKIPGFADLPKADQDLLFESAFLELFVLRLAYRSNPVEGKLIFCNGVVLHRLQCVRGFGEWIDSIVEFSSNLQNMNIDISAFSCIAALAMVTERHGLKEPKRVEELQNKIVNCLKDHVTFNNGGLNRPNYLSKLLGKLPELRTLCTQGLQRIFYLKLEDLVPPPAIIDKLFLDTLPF

In test [11] the target is Transcriptional activator Myb (Homo sapiens) (UniProt P10242). The test can be described thus: ATG_Myb_CIS: Attagene CIS-FACTORIAL HepG2 Assay for human Myeloblastosis (Myb) Proto-Oncogene Transcription Factor (AID 2282986; active = hit-call score of the fitted dose curve at least 0.9, where 1 is the maximum; inactive = score below 0.9). The note with it: HepG2 Attagene CIS-FACTORIAL Myb reporter transcription; actives raise or lower the signal. Put shortly:
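Reporter transcript levels, quantified by fluorescent RT-PCR and capillary electrophoresis, serve as the read-out. Transfected HepG2 cells carrying cis-promoter reporter units are dosed for 24 hours, and curves are fitted bidirectionally against DMSO controls.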

The target of test [12] is Nuclear respiratory factor 1 (Homo sapiens) (UniProt Q16656). The experiment in a line: ATG_NRF1_CIS: Attagene CIS-FACTORIAL HepG2 Assay for human Nuclear Respiratory Factor 1 (NRF1) Orphan Gene (AID 2282987; active = hit-call score of the fitted dose curve at least 0.9, where 1 is the maximum; inactive = score below 0.9). The note with it: HepG2 NRF1 cis-element reporter, Attagene multiplex; actives raise or lower the signal. Put shortly: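 Multiplexed cis-reporter assay, HepG2 cells, 24 h treatment. Total RNA → oligo(dT) RT → PCR with reporter-specific primers → 6-FAM primer extension → HpaI cut → CE. Bidirectional fit vs DMSO.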
Nuclear respiratory factor 1 (Homo sapiens), sequence (Q16656 whole entry, looked up): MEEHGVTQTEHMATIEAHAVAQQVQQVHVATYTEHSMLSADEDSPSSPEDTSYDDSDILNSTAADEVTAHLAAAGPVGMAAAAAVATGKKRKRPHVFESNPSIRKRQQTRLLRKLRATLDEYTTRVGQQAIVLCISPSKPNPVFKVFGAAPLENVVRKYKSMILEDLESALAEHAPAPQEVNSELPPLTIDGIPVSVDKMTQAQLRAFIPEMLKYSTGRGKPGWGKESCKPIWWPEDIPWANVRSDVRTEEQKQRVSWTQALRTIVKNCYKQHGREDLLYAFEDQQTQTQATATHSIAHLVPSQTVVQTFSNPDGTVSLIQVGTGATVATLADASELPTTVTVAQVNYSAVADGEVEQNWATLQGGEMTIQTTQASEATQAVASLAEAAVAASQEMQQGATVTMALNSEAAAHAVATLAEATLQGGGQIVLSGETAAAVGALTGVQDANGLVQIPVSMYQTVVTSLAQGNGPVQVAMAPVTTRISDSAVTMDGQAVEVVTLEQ

Test [13] addresses Hepatocyte nuclear factor 4-alpha (Homo sapiens) (UniProt P41235). The test can be described thus: ATG_HNF4a_TRANS: Attagene TRANS-FACTORIAL HepG2 Assay for human Hepatocyte Nuclear Factor 4 alpha (HNF4a) (AID 2282982). The note with it: HepG2 HNF4a transactivation reporter, mRNA readout. Put shortly:
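Endpoint reflects transcriptional activation of a GAL4-UAS reporter by an HNF4a-GAL4 chimera in transfected HepG2 cells, 24 h post-dosing. Fluorescence from RT-PCR products separated by capillary electrophoresis; DMSO baseline.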

Test [14] in a line: ATG_M_06_TRANS: Attagene TRANS-FACTORIAL HepG2 Assay for M06 Transcription Factor (Internal Marker) (AID 2282983). The note with it: HepG2 Attagene TRANS M06 internal marker reporter. Put shortly: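 Background-control reporter readout: after 24 h chemical exposure of transiently transfected HepG2 (GAL4-UAS reporter units), mRNA quantified by RT-PCR with fluorescent labeling and capillary electrophoresis. Gain-of-signal fitting against DMSO baseline.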

Test [15] in a line: ATG_GAL4_TRANS: Attagene TRANS-FACTORIAL HepG2 Assay for GAL4 (Internal Marker) (AID 2282976). The conditions noted are these: HepG2 Attagene TRANS GAL4 internal marker reporter. Summed up: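 In transfected human HepG2 liver cells dosed 24 h, GAL4 reporter mRNA serves as a baseline marker. Detection by RT-PCR with fluorescent capillary electrophoresis, activity fitted upward relative to DMSO.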

Test [16] concerns the target Steroid hormone receptor ERR1 (Homo sapiens) (UniProt P11474). The test can be described thus: ATG_ERRa_TRANS: Attagene TRANS-FACTORIAL HepG2 Assay for human Estrogen-Related Receptor alpha (ERRa) (AID 2282971). The note with it: HepG2 Attagene TRANS reporter, ERRa transactivation. Put shortly:
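Reporter transcripts from ERRa-Gal4 chimera activity measured in transiently transfected human HepG2 cells 24 hours after dosing, using RT-PCR with 6-FAM primer extension, HpaI digestion and capillary electrophoresis; DMSO is baseline.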

In test [17] the target is Estrogen-related receptor gamma (Homo sapiens) (UniProt P62508). The experiment in a line: ATG_ERRg_TRANS: Attagene TRANS-FACTORIAL HepG2 Assay for human Estrogen-Related Receptor gamma (ERRg) (AID 2282977).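 Also: hits increase reporter signal over DMSO so potencies reflect activators.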 The conditions noted are these: HepG2 Attagene TRANS reporter, ERRg transactivation. Put shortly: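 Exogenous NR-Gal4 chimera activity measured as reporter transcript induction after 24 h in transiently transfected HepG2 cells. RNA reverse-transcribed, PCR-amplified, 6-FAM-labelled and resolved by capillary electrophoresis; increase over DMSO baseline.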

The target of test [18] is Nuclear receptor subfamily 1 group I member 3 (Homo sapiens) (UniProt Q14994). The experiment in a line: ATG_CAR_TRANS: Attagene TRANS-FACTORIAL HepG2 Assay for human Constitutive Androstane Receptor (CAR) (AID 2282969).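 Also: activators raise reporter mRNA above DMSO so AC50 marks induction.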 The note with it: HepG2 Attagene TRANS-FACTORIAL CAR reporter. Put shortly: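 Transiently transfected HepG2, multiplex TRANS reporters (CAR-Gal4 chimera driving GAL4-UAS reporter). 24 h dosing. Readout: reporter transcript by RT-PCR + capillary electrophoresis, fluorescence intensity; positive direction vs DMSO.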
Nuclear receptor subfamily 1 group I member 3 (Homo sapiens), sequence (Q14994 whole entry, looked up, the tested form may be a part): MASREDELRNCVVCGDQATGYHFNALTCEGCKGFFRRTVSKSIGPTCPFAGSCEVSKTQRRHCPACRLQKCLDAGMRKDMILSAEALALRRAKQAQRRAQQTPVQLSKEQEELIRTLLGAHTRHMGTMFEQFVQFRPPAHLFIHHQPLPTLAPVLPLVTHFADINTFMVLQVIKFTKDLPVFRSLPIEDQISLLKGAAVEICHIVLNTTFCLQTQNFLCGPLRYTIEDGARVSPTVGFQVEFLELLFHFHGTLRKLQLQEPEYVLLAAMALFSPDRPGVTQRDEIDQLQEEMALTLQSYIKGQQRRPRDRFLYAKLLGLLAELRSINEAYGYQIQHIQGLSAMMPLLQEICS

The structures appear in SMILES notation. Results filed as inconclusive are left out. Active and inactive are the calls of the source. The calls were made as follows, unless noted: active = hit-call score of the fitted dose curve at least 0.9, where 1 is the maximum; inconclusive = response in the unintended direction; inactive = score below 0.9.

Oxysterols receptor LXR-alpha (Homo sapiens), sequence (Q13133 whole entry, looked up, the tested form may be a part): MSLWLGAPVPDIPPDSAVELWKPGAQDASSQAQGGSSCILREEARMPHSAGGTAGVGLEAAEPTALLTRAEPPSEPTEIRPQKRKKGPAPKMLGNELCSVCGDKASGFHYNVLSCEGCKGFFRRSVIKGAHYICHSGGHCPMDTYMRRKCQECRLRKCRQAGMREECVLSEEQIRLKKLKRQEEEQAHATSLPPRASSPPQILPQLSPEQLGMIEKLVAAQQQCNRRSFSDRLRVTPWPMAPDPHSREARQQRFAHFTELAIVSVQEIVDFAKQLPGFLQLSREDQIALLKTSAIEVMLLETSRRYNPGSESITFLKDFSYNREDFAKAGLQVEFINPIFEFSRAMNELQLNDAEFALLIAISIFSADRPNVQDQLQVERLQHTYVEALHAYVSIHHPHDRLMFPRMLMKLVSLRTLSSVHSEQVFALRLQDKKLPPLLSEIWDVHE
Transcriptional activator Myb (Homo sapiens), sequence (P10242 whole entry, looked up): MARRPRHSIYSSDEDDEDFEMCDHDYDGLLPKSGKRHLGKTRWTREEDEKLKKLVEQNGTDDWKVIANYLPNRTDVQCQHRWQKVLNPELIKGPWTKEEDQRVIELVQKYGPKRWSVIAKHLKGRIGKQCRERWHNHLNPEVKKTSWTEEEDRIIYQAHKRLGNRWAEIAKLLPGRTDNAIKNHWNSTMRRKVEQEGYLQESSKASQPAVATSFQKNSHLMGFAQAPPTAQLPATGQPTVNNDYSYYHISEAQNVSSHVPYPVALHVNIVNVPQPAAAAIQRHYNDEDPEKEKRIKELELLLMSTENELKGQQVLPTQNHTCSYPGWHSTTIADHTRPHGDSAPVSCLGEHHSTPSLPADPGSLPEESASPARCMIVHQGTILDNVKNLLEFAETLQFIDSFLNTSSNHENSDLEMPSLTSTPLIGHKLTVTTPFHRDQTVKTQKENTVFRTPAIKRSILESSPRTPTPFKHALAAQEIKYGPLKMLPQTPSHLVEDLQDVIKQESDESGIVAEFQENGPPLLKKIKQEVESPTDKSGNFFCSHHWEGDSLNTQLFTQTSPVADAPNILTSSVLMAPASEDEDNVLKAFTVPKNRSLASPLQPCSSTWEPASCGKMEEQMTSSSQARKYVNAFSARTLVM
Hepatocyte nuclear factor 4-alpha (Homo sapiens), sequence (P41235 whole entry, looked up, the tested form may be a part): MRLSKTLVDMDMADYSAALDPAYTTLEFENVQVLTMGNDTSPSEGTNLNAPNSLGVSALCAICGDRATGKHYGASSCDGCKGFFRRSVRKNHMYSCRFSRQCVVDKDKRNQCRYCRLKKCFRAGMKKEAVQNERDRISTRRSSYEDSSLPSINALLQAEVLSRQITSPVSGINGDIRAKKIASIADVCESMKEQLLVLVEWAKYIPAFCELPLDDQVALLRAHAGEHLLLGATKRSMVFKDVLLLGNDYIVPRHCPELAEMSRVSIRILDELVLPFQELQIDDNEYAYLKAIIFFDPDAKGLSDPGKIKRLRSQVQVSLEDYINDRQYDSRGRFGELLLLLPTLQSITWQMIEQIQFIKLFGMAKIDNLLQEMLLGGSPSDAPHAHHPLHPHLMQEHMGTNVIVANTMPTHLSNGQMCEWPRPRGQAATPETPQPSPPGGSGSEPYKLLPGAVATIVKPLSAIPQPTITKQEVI
Glucocorticoid receptor (Homo sapiens), sequence (P04150 whole entry, looked up, the tested form may be a part): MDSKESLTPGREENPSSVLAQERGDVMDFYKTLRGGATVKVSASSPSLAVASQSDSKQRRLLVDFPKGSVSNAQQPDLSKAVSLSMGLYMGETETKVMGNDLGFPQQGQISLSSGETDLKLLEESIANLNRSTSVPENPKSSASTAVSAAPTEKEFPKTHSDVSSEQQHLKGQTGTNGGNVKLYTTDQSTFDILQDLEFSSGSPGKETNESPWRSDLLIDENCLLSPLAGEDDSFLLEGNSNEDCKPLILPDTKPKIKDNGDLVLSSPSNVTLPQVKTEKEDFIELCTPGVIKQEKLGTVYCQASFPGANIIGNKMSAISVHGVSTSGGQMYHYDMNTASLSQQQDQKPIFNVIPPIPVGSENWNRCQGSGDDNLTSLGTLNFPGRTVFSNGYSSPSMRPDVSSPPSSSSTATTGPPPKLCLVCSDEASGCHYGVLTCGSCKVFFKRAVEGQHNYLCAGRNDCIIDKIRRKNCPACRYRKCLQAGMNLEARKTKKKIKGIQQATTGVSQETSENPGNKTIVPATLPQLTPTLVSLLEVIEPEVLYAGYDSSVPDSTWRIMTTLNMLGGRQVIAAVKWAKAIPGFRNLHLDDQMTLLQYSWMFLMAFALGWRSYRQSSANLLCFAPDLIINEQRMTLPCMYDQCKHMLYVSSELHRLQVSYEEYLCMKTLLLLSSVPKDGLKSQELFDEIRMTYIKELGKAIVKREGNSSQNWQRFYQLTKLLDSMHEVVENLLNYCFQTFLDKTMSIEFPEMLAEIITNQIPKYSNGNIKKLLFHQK

With `CCc1cc(C(C)(C)C)c(O)c(C(C)(C)C)c1`, the call in test [1], in test [2], in [3], in [4], in [5] and in [6] was inactive. The molecule was called inactive in test [7], in test [8], in test [9], in test [11] and in [12]. Besides, in test [10], the AC50 was 11.4 µM (active).
Regarding `CC(=O)O[C@@H]1C[C@@H]2CC[C@@]1(C)C2(C)C`, the outcome in test [1], in [2], in test [3], in test [4], in [5] and in [6] was inactive. Besides, the outcome in test [7], in test [13], in test [9] and in [12] was inactive.
`CCCSc1ccc2nc(NC(=O)OC)[nH]c2c1`: the molecule was called inactive in [1], in [2], in test [3], in test [5], in [8] and in test [14]. The call in test [9], in test [11] and in test [12] was inactive.
Consider `C=C(C)C(=O)OCC(CC)(COC(=O)C(=C)C)COC(=O)C(=C)C`, for which the outcome in test [1], in test [3], in test [15], in [5], in test [6] and in test [8] was inactive. Further, the call in test [13], in test [14], in test [9], in test [10], in [11] and in [12] was inactive.
`CCNCCO`: the molecule was classed as inactive in test [1], in test [2], in test [3], in test [5], in test [6] and in test [13]. The call in test [14], in test [10], in [11] and in [12] was inactive.
Take `CC1=C(Br)C(=O)C(Br)=C/C1=C(/c1ccccc1S(=O)(=O)O)c1cc(Br)c(O)c(Br)c1C`: the outcome in test [1], in test [3], in test [15], in test [5], in [6] and in [14] was inactive. For the same molecule, the result in test [10], in test [11] and in test [12] was inactive. Also, in test [2], the AC50 is 40.8 µM (active).
Consider `O=c1[nH]c(=O)c2cn[nH]c2[nH]1`, for which the molecule was classed as inactive in [1], in test [2], in [16], in test [3], in test [15] and in test [17]. Further, the molecule was called inactive in test [5], in test [8], in test [13], in [9], in test [11] and in [12].
For the molecule `C=CCCCCCCCCCC`, the result in test [18], in test [4], in [15], in [7], in test [13] and in test [9] was inactive. Besides, the molecule was classed as inactive in [10], in test [11] and in [12].
